What is called AC50 is the concentration giving half of the maximal activity seen.

Calls of active or inactive are those of the source. How the source made its calls: active means hit-call score of the fitted dose curve at least 0.9, where 1 is the maximum; inactive means score below 0.9.

The test can be described thus: ATG_Ets_CIS: Attagene CIS-FACTORIAL HepG2 Assay for human Erythroblast Transformation Specific (ETS) (AID 2282941). To be noted: HepG2 ETS cis-reporter transcription, actives raise or lower the signal. As to the method:
ATG_CIS is a cell-based, multiplexed-readout assay that uses HepG2, a human liver cell line, with measurements taken at 24 hours after chemical dosing in a 24-well plate.ATG_Ets_CIS is one of 52 assay component(s) measured or calculated from the ATG_CIS assay. It is designed to make measurements of mRNA induction, a form of inducible reporter, as detected with fluorescence intensity signals by Reverse transcription polymerase chain reaction (RT-PCR) and Capillary electrophoresis technology.Data from the assay component ATG_Ets_CIS was analyzed into 1 assay endpoint. This assay endpoint, ATG_Ets_CIS, was analyzed with bidirectional fitting relative to DMSO as the negative control and baseline of activity. Using a type of inducible reporter, measures of mRNA for gain or loss-of-signal activity can be used to understand the reporter gene at the transcription factor-level as they relate to the gene ETS1. Furthermore, this assay endpoint can be referred to as a primary readout, because this assay has produced multiple assay endpoints where this one serves a reporter gene function. To generalize the intended target to other relatable targets, this assay endpoint is annotated to the dna binding intended target family, where the subfamily is winged helix-turn-helix.
Human liver HepG2 cells are transiently transfected with multiple reporter transcription units (MRTUs) in 6-well plates using FuGene 6 reagent (Roche; 3 ml FuGene/1 mg DNA). The MRTU constructs are regulated by a cis-regulating element (promoter). […] A major difference between the CIS and TRANS system is that in CIS activities of endogenous TFs are measured, whereas the TRANS assay evaluates changes in activities of exogenous, chimeric NR-Gal4 proteins. […] At the end of 24 hour incubation, total RNA was isolated using TriZol reagent (Invitrogen). The isolated RNA is then reverse-transcribed using oligo(dT) primer and Mo-MLV reverse transcriptase (Invitrogen) with DNAse I (Ambion) treatment for 30 min. The one-tenth of the produced cDNA was amplified by PCR using Taq DNA polymerase (Invitrogen) and two reporter sequence-specific primers. The PCR products were fluorescently labeled by primer extension with 6-arboxyfluorescein (6-FAM) 5'-labeled reporter sequence-specific primer (2 min at 95 C, 20 s at 68 C and 10 min at 72 C) and these products were digested with 5U of HpaI (New England Biolabs) for 2h at 37 C. The fragments were purified using Qiaquick PCR columns (Qiagen), analyzed on an ABI 3130xL genetic analyzer (Applied Biosystems) with peak positions identified by using a set of X-rhodamine (ROX)-labeled MapMarker1000 molecular weight standards (BioVentures). The raw capillary electrophoresis data was processed using Attagraph software (Attagene).
With `CCCCNC(=O)NS(=O)(=O)c1ccc(N)cc1`, the compound was called inactive. Still for that read-out and setting: in the case of `CC1(C)C(=O)N(Br)C(=O)N1Cl` it was “inactive”. The same measure, in the same setting: the entry for `CC(C)(Oc1ccc(CCNC(=O)c2ccc(Cl)cc2)cc1)C(=O)O` is “inactive”; for `OCCCCCO` it is “inactive”; for `O=C(COc1ccc(Cl)cc1)N1CCN(Cc2ccc3c(c2)OCO3)CC1` it is “inactive”.

Regarding `CC1(C)[C@H]2CC[C@]1(C)[C@H](O)C2`, the outcome was inactive.

`Cc1ncc([N+](=O)[O-])n1C`: the compound was classed as inactive.

On to `NNc1nc(-c2ccc(N)cc2)cs1`, for which the result was inactive.

Turning to `O=C1OC2(c3cc(Br)c(O)c(Br)c3Oc3c2cc(Br)c(O)c3Br)c2c(Cl)c(Cl)c(Cl)c(Cl)c21`, the outcome was inactive.

Consider `Cc1cccc(C)c1C`, for which the call was inactive. As for `C=COCCOCCOCCOC=C`, the call was inactive.

As for `COc1nc(C)nc(N)n1`, the compound was classed as inactive. The same measure, in the same setting: in the case of `O=C1NC(=O)c2ccccc21` it was “inactive”. On to `C=CCOC(=O)CCC1CCCCC1`, for which the compound was called inactive.

In the case of `CNC(=O)Oc1ccc2c(c1)[C@]1(C)CCN(C)[C@@H]1N2C`, the compound was classed as inactive. Regarding `O=C1c2ccccc2C(=O)N1SC1CCCCC1`, the AC50 is 159 µM (active). In the case of `O=C(OCc1ccccc1)C(=O)OCc1ccccc1`, the compound was classed as inactive. With `Cc1cccc(C)c1[N+](=O)[O-]`, the compound was called inactive. On the same count and under the same terms, the entry for `Clc1cccc(Cl)n1` is “inactive”; for `O=C(Oc1ccccc1)c1ccc(O)cc1` it is “inactive”; for `Cc1ccccc1C=O` it is “inactive”. The same measure, in the same setting: the entry for `O=S(=O)(O)NC1CCCCC1` is “inactive”; for `C=CCOc1nc(OCC=C)nc(OCC=C)n1` it is “inactive”. Same read-out and setting: the entry for `NC(=O)Nc1ccc(Cl)cc1` is “inactive”. With `CC1CC(OC(=O)c2ccccc2O)CC(C)(C)C1` (stereo not given), the outcome was inactive. Same read-out and setting: in the case of `COc1cc(C=O)ccc1OC(=O)C(C)C` it was “inactive”. On the same count and under the same terms, the entry for `CC(C)(C)NC(N)=O` is “inactive”. The same measure, in the same setting: the entry for `Nc1cccc(S(=O)(=O)c2cccc(N)c2)c1` is “inactive”. Turning to `OCCN1CCNCC1`, the compound was called inactive. The same measure, in the same setting: in the case of `CCOC(=O)c1ccccc1OC` it was “inactive”; in that of `CCCCC[Si](OCC)(OCC)OCC`, “inactive”; in that of `O=CCCc1ccccc1`, “inactive”.

As to `C=C[C@@H](C)CCC=C(C)C`, the compound was classed as inactive.

Turning to `CC(C)CCCCCCCOC(=O)c1ccc(C(=O)OCCCCCCCC(C)C)c(C(=O)OCCCCCCCC(C)C)c1`, the outcome was inactive. The same measure, in the same setting: the entry for `NCCNCCN` is “inactive”; for `NC(=O)NC1NC(=O)NC1=O` (stereo not given) it is “inactive”; for `CCCCCCCCCCCCN(CCCCCCCCCCCC)CCCCCCCCCCCC` it is “inactive”. Same read-out and setting: the entry for `C[C@]12CC[C@H]3[C@@H](CCC4=CC(=O)CC[C@@]43C)[C@@H]1CC[C@@H]2C(=O)CO` is “inactive”; for `Cc1ccc2n[nH]nc2c1` it is “inactive”. Still for that read-out and setting: the entry for `NCCOCCO` is “inactive”.
